# Experimental data as given in PubChem BioAssay AID624101 (Broad Institute, 2012).
# Among all 70,000 compounds or so, about 120 (0.17%) were called active. Cut-off read from the data, not from the text of the source: active = inhibition above about 34%; inconclusive = no clear call, values can overlap the other calls; inactive = below about 11%. Only a selection was taken, and actives are over-represented in it overall.
# Target: Isocitrate dehydrogenase [NADP] cytoplasmic (Homo sapiens) (UniProt O75874)
# Sequence (O75874 whole entry R132H): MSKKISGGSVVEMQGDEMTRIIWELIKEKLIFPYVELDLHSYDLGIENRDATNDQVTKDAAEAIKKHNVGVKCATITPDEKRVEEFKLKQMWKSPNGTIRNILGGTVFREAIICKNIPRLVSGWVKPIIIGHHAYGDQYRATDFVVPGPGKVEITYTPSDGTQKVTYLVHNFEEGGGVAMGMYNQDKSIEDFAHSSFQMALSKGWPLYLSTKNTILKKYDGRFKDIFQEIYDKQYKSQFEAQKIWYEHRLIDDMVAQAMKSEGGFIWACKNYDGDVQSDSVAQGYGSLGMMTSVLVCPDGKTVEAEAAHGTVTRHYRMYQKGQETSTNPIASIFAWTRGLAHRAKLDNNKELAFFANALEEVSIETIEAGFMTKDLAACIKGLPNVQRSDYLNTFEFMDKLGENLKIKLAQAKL
# Test: PubChem AID 624101;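 note: 0% = DMSO and 100% = no enzyme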
# Conditions: IDH1 R132H reductase, diaphorase/resazurin fluorescence, 60 min; at 10 µM; hits give high values
row,SMILES,inhibition
1,O=C(NCC[C@@H]1CC[C@H](NC(=O)C2CC2)[C@@H](CO)O1)c1cc(Cl)cc(Cl)c1,0.406% (inactive)
2,CC(=O)N(C)C[C@@H]1Oc2cc(-c3cncnc3)ccc2S(=O)(=O)N([C@@H](C)CO)C[C@H]1C,1.05% (inactive)
3,CCS(=O)(=O)N[C@@H]1CC[C@@H](CC(=O)NCC2CC2)O[C@H]1CO,-0.0912% (inactive)
4,CO[C@@H]1CN(C)C(=O)c2cc(NC(=O)c3ccc(F)cc3)ccc2OC[C@H](C)N(C(=O)CN(C)C)C[C@H]1C,-0.235% (inactive)
5,CC(=O)N[C@H]1CC[C@H](CCNC(=O)C2CC2)O[C@H]1CO,0.591% (inactive)
6,CCC(=O)N(C)C[C@H]1Oc2cc(C#CCC(C)C)ccc2S(=O)(=O)N([C@H](C)CO)C[C@H]1C,-0.831% (inactive)
7,C[C@@H]1CN([C@H](C)CO)S(=O)(=O)c2ccc(-c3ccncc3)cc2O[C@@H]1CN(C)C(=O)CN(C)C,0.556% (inactive)
8,COc1ccccc1CNC(=O)C[C@@H]1C[C@H]2c3cc(NC(=O)CN(C)C)ccc3O[C@H]2[C@@H](CO)O1,-0.208% (inactive)
9,CO[C@@H]1CN(C)C(=O)c2cc(NC(=O)C3CCOCC3)ccc2OC[C@H](C)N(Cc2cccnc2)C[C@H]1C,-0.057% (inactive)
10,Cc1ccc(-c2cc(C(F)(F)F)n3nc(C(=O)NCCN4CCOCC4)c(Cl)c3n2)cc1,-0.63% (inactive)
11,CS(=O)(=O)Nc1ccc2c(c1)[C@H]1C[C@H](CC(=O)NC3CCCC3)O[C@@H](CO)[C@H]1O2,-0.18% (inactive)
12,CO[C@@H]1CN(C)C(=O)c2ccc(NS(=O)(=O)c3ccc(Cl)cc3)cc2OC[C@H](C)N(C(=O)NC(C)C)C[C@H]1C,0.21% (inactive)
13,CCCNC(=O)N1C[C@H](C)[C@H](OC)CN(C)C(=O)c2cc(NC(=O)CC)ccc2OC[C@H]1C,-0.059% (inactive)
14,O=C(Cc1ccncc1)NCC[C@H]1CC[C@H](NC(=O)C2CC2)[C@H](CO)O1,0.014% (inactive)
15,Cc1ccc(S(=O)(=O)NCC[C@@H]2CC[C@H](NC(=O)c3ccccn3)[C@H](CO)O2)cc1,-0.387% (inactive)
16,COCc1cn(CC[C@H]2CC[C@@H](NC(=O)Nc3ccc(OC)cc3)[C@@H](CO)O2)nn1,0.176% (inactive)
17,C[C@@H]1CN([C@@H](C)CO)C(=O)Cc2cc(NC(=O)CCCCCC(=O)Nc3ccccc3N)ccc2O[C@H]1CN(C)C(=O)Nc1ccc(C(F)(F)F)cc1,0.304% (inactive)
18,CO[C@@H]1CN(C)C(=O)c2ccc(NC(=O)C3CCCCC3)cc2OC[C@@H](C)N(Cc2nccs2)C[C@@H]1C,0.03% (inactive)
19,O=C(C[C@H]1C=C[C@@H](NC(=O)Nc2cc(F)ccc2F)[C@@H](CO)O1)NCc1ccc2c(c1)OCO2,-0.0695% (inactive)
20,CO[C@H]1CN(C)C(=O)c2cc(NS(=O)(=O)CC(F)(F)F)ccc2OC[C@@H](C)N(Cc2nccs2)C[C@@H]1C,0.457% (inactive)

row,SMILES,inhibition
1,CC(C)NC(=O)N[C@H]1CC[C@@H](CC(=O)NCc2ccc(Oc3ccccc3)cc2)O[C@@H]1CO,-0.181% (inactive)
2,CO[C@@H]1CN(C)C(=O)c2ccc(NS(C)(=O)=O)cc2OC[C@H](C)N(C(=O)C2CC2)C[C@H]1C,-0.15% (inactive)
3,CCCc1cn(CC[C@@H]2CC[C@@H](NS(=O)(=O)c3ccccc3Cl)[C@@H](CO)O2)nn1,-0.18% (inactive)
4,COc1ccccc1CNC(=O)C[C@H]1C[C@@H]2c3cc(NC(=O)c4ccc5c(c4)OCO5)ccc3O[C@@H]2[C@H](CO)O1,-0.69% (inactive)
5,O=C(N[C@H]1C=C[C@@H](CC(=O)N2CCCCC2)O[C@@H]1CO)c1ccc2c(c1)OCO2,-0.0205% (inactive)
6,C[C@H](CO)N1C[C@H](C)[C@H](CN(C)C(=O)C2CCOCC2)Oc2ncc(-c3ccccc3)cc2C1=O,0.163% (inactive)
7,CC(C)CC#Cc1ccc2c(c1)O[C@@H](CN(C)C(=O)c1ccccn1)[C@@H](C)CN([C@H](C)CO)S2(=O)=O,-2.87% (inactive)
8,COc1cccc(S(=O)(=O)Nc2ccc3c(c2)C(=O)N(C)C[C@@H](OC)[C@H](C)CN(C(=O)Cc2cccnc2)[C@H](C)CO3)c1,0.018% (inactive)
9,CO[C@@H](CN(C)C(=O)c1cnccn1)[C@@H](C)CN([C@@H](C)CO)S(=O)(=O)c1ccc(Cl)cc1,0.106% (inactive)
10,CO[C@H]1CN(C)C(=O)c2ccc(NC(=O)c3cc(C)on3)cc2OC[C@H](C)N(C)C[C@H]1C,0.444% (inactive)
11,COCC(=O)Nc1ccc2c(c1)OC[C@@H](C)N(C(=O)c1ccncc1)C[C@@H](C)[C@@H](OC)CN(C)C2=O,-0.0035% (inactive)
12,O=C(C[C@H]1CC[C@@H](NC(=O)Nc2ccc(C(F)(F)F)cc2)[C@H](CO)O1)NCc1cc(F)cc(F)c1,0.19% (inactive)
13,CO[C@@H]1CN(C)C(=O)c2cc(NC(C)=O)ccc2OC[C@H](C)N(Cc2ccccn2)C[C@H]1C,0.0735% (inactive)
14,CO[C@@H]1CN(C)C(=O)c2ccc(NC(=O)C3CC3)cc2OC[C@H](C)N(C(=O)c2ccccc2)C[C@@H]1C,0.146% (inactive)
15,O=C(NCc1cccnc1)c1cnn2c(C(F)F)cc(-c3ccccc3)nc12,-0.254% (inactive)
16,O=C(C[C@@H]1C[C@@H]2c3cc(NC(=O)C4CCC4)ccc3O[C@@H]2[C@@H](CO)O1)NCc1ccccc1,0.171% (inactive)
17,Cc1ccc(S(=O)(=O)N[C@H]2CC[C@H](CC(=O)NCc3ccccc3F)O[C@@H]2CO)cc1,-0.113% (inactive)
18,C[C@H]1CN([C@@H](C)CO)C(=O)c2cc(-c3ccccc3F)cnc2O[C@H]1CN(C)C(=O)C1CCOCC1,0.288% (inactive)
19,COCC(=O)Nc1ccc2c(c1)[C@H]1C[C@H](CC(=O)OC)O[C@@H](CO)[C@H]1O2,-0.0115% (inactive)
20,C[C@H](NC(=O)N(C)C[C@@H]1OCc2ccccc2-c2ccccc2C(=O)N([C@H](C)CO)C[C@@H]1C)c1ccccc1,-1.38% (inactive)

row,SMILES,inhibition
1,Cc1ccc(S(=O)(=O)NCC[C@H]2CC[C@@H](NC(=O)C3CCOCC3)[C@@H](CO)O2)cc1,0.168% (inactive)
2,CO[C@@H]1CN(C)C(=O)c2cc(NC(=O)C3CC3)ccc2OC[C@H](C)N(C(=O)CN2CCOCC2)C[C@@H]1C,0.377% (inactive)
3,CO[C@@H]1CN(C)C(=O)c2ccc(NS(=O)(=O)c3cccc(C)c3)cc2OC[C@@H](C)NC[C@H]1C,-0.0525% (inactive)
4,CCC(=O)N(C)C[C@@H]1Oc2ncc(-c3ccccc3OC)cc2C(=O)N([C@@H](C)CO)C[C@@H]1C,-0.321% (inactive)
5,Cc1noc(C)c1C(=O)N(C)C[C@H]1OCc2ccccc2-c2c(n(C)c3ccccc23)C(=O)N([C@@H](C)CO)C[C@H]1C,-2% (inactive)
6,C/C=C/c1cnc2c(c1)C(=O)N([C@@H](C)CO)C[C@@H](C)[C@@H](CN(C)C(=O)c1cnccn1)O2,-1.79% (inactive)
7,O=C(C[C@H]1CC[C@H](NC(=O)C2CCC2)[C@@H](CO)O1)Nc1nccs1,0.192% (inactive)
8,CO[C@@H]1CN(C)C(=O)c2cc(NS(=O)(=O)CC(F)(F)F)ccc2OC[C@@H](C)N(Cc2ccccn2)C[C@H]1C,0.0375% (inactive)
9,COCC(=O)Nc1ccc2c(c1)OC[C@H](C)N(C(=O)c1cnccn1)C[C@@H](C)[C@H](OC)CN(C)C2=O,0.439% (inactive)
10,CO[C@@H]1CN(C)C(=O)c2cc(NC(=O)C3CC3)ccc2OC[C@@H](C)N(C(=O)c2ccncc2)C[C@H]1C,0.284% (inactive)
11,O=C(N[C@H]1CC[C@@H](CCNS(=O)(=O)c2ccc(Cl)cc2)O[C@H]1CO)c1cccc(F)c1,-0.0045% (inactive)
12,COc1cccc(-c2ccc3c(c2)O[C@H](CN(C)C(=O)C2CCOCC2)[C@H](C)CN([C@H](C)CO)S3(=O)=O)c1,-1.58% (inactive)
13,O=C(Nc1ccc2c(c1)OCO2)N[C@@H]1CC[C@H](CC(=O)N2CCN(c3ccccc3)CC2)O[C@@H]1CO,-0.0065% (inactive)
14,Cc1ccc(S(=O)(=O)N[C@@H]2CC[C@H](CCn3cc(C4(O)CCCC4)nn3)O[C@H]2CO)cc1,0.172% (inactive)
15,CN1CCN(C(=O)C[C@H]2C[C@H]3c4cc(NC(=O)Nc5ccccc5F)ccc4O[C@H]3[C@H](CO)O2)CC1,-0.523% (inactive)
16,O=C(O)C[C@@H]1C[C@@H]2c3cc(NC(=O)NC4CCCC4)ccc3O[C@@H]2[C@H](CO)O1,-0.0525% (inactive)
17,CO[C@@H]1CN(C)C(=O)c2cc(NC(=O)C3CC3)ccc2OC[C@@H](C)N(Cc2ccc(F)cc2)C[C@@H]1C,-0.084% (inactive)
18,O=C(C[C@H]1C[C@@H]2c3cc(NC(=O)CC4CC4)ccc3O[C@@H]2[C@H](CO)O1)NCc1cccnc1,-0.193% (inactive)
